# Measured values as given in PubChem BioAssay (NCATS).
# Records with an inconclusive call do not appear. Active and inactive are the calls of the source. Unless noted, calls follow the shape of the dose curve; as a rule, active = well fitted curve in the direction sought with a large enough effect; inconclusive = small, poorly fitted or top-dose-only effect, or another doubt; inactive = no such curve, though single readings can be large; an effect the other way counts as inactive or inconclusive.
# Legend:
# [1] = qHTS profiling of the MIPE4 collection as inhibitors of Plasmodium falciparum (3D7) proliferation (AID 743344; call rule not given here;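 also: scaled between DMSO vehicle wells and 0.29 µM artemisinin as full inhibition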); conditions: P. falciparum 3D7 in erythrocytes, SYBR Green DNA fluorescence, 72 h; at 28.5 µM unless noted
# Procedure, shortened: (§1)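 Erythrocytes infected with P. falciparum (0.3% parasitemia, 2.5% hematocrit) incubated with compounds 72 h at 37 C, 5% CO2. Lysis with saponin/Triton buffer containing SYBR Green I, overnight at room temperature in the dark; DNA fluorescence (485/535 nm) normalised to 0.29 uM artemisinin and DMSO.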
# [2] = qHTS profiling of the MIPE4 collection as inhibitors of Plasmodium falciparum (DD2) proliferation (AID 743345; call rule not given here); conditions: P. falciparum Dd2 in erythrocytes, SYBR Green DNA, 72 h; at 28.5 µM unless noted
# Procedure, shortened: as §1
# [3] = qHTS profiling of the MIPE4 collection as inhibitors of Plasmodium falciparum (DD2) proliferation (Rep 2) (AID 743346; call rule not given here); conditions: P. falciparum Dd2 in erythrocytes, SYBR Green DNA, 72 h; at 28.5 µM unless noted
# Procedure, shortened: as §1
# [4] = qHTS profiling of the MIPE4 collection as inhibitors of Plasmodium falciparum (HB3) proliferation (AID 743347; call rule not given here;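 also: plate controls were DMSO vehicle wells for no effect and artemisinin wells for full effect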); conditions: P. falciparum HB3 in erythrocytes, SYBR Green DNA, 72 h; at 28.5 µM unless noted
# Procedure, shortened: as §1
# [5] = High-throughput drug toxicity screening in the BPDCN cell line Gen2.2 (AID 1224824; call rule not given here;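 also: cells exposed to compounds for 48 h before reading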); conditions: Gen2.2 BPDCN cells; at 45.8 µM (top of the series) unless noted
# Procedure, shortened: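 CellTiter-Glo luminescence after 48 h compound exposure of Gen2.2 cells; percent activity set with DMSO as 100% and bortezomib (9.2 uM final) as 0%. Cells seeded at 500 per well, RPMI + 10% FBS, 37 °C.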
# [6] = High-throughput drug toxicity screening in the BPDCN cell line Cal-1 (AID 1224825; call rule not given here); conditions: Cal-1 BPDCN cell viability, qHTS; at 45.8 µM (top of the series) unless noted
# Procedure, shortened: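 500 Cal-1 cells/well, RPMI + glutamine + 10% FBS (phenol red-free); cpd added by pin tool; 48 h, 37C, 5% CO2; CTG 15 min RT, lumi read. Normalised: DMSO 100%, bortezomib 9.2 uM 0%.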
# [7] = qHTS assay for measurement of the activity of small molecule inhibitors on Zika virus induced Caspase-3 activity in human iPSC derived neural progenitor cells (hNPCs) (AID 1224857); also: % of control where 0% means no effect; nearly all actives have a fitted effect of over 65% in size
# Procedure, shortened: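 hNPCs seeded 350 cells/well, cultured 16–20 h; compounds added 1 h before ZIKV (2 FFU/cell), 37 C 6 h. Caspase-Glo 3/7 luminescence after 30 min RT; % inhibition from induction scaled to uninfected (0%) and infected (100%) wells.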
# [8] = qHTS assay for measurement of the activity of small molecule inhibitors on Zika virus induced Caspase-3 activity in human astrocytoma cells (AID 1224859);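 also: plate controls were ZIKV-infected untreated cells for no effect and uninfected cells for full effect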
# Procedure, shortened: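 Luminescence read-out (Caspase-Glo 3/7, 30 min RT) of caspase activity in SNB-19 cells infected 6 h with ZIKV, 2 FFU/cell, after 1 h compound pretreatment; % inhibition from induction normalised to uninfected (0%) and infected (100%) wells.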
# [9] = qHTS Screen of the MIPE 4.0 Collection Against Ewings Sarcoma (RDES) (AID 1259252); also: nearly all actives have a fitted effect of over 35% in size; also: potency is read from the fitted curve at half-maximal effect
# Procedure, shortened: (§2)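 Cells plated in serum-containing RPMI (5% FBS) and treated with compound dilutions for 48 h. Readout luminescent viability; normalization relied on vehicle (no inhibition) and media-only columns (full inhibition).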
# [10] = qHTS Screen of the MIPE 4.0 Collection Against Ewings Sarcoma (TC71) (AID 1259253); also: nearly all actives have a fitted effect of over 40% in size; also: potency is read from the fitted curve at half-maximal effect
# Procedure, shortened: as §2
# [11] = qHTS Screen of the MIPE 4.0 Collection Against Ewings Sarcoma (EW8) (AID 1259255); also: nearly all actives have a fitted effect of over 35% in size; also: potency is read from the fitted curve at half-maximal effect;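 as to viability: 100% = DMSO-treated cells and 0% = medium-only wells without cells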
# Procedure, shortened: as §2
# [12] = qHTS profiling for inhibitors of Plasmodium falciparum (HB3) proliferation (AID 743324); conditions: Plasmodium falciparum HB3 blood-stage proliferation; at 28.7 µM (top of the series) unless noted;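 also: 100% = DMSO vehicle wells and 0% = artemisinin-treated control wells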
# Procedure, shortened: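 P. falciparum HB3 grown in erythrocytes (0.3% parasitemia, 2.5% hematocrit final) with compound for 72 h at 37 C, 5% CO2. Parasite DNA detected by SYBR Green after saponin/triton lysis overnight; normalized to 0.29 uM artemisinin and DMSO.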
# [13] = Identifying Small Molecule Inhibitors of Pancreatic Cancer Stem Cells (A2780, Spheroid) (AID 1259357); conditions: Potency: A2780 spheroid viability;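 also: spheroids pre-formed over 14 days in stem cell medium on hydrogel; potency is read from the fitted curve at half-maximal effect; compound exposure lasted 48 h before the ATP luminescence read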
# Procedure, shortened: (§3)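 Spheroids grown 14 days in stem cell media on nonadherent hydrogel before screening; cells attached 4 h, then compound exposure 48 h at 37C, 5% CO2. CellTiter-Glo luminescence normalized to DMSO (no inhibition) and no-cell wells (full inhibition).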
# [14] = Identifying Small Molecule Inhibitors of Pancreatic Cancer Stem Cells (Panc1, Spheroid) (AID 1259359);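 also: potency is read from the fitted curve at half-maximal effect; compound exposure lasted 48 h before reading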
# Procedure, shortened: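 Endpoint: ATP-based luminescence, 48 h drug exposure. Bortezomib at 9.2 uM final as full-kill control; DMSO vehicle as negative control; activity normalized between vehicle and cell-free wells.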
# [15] = Identifying Small Molecule Inhibitors of Pancreatic Cancer Stem Cells (SN12C, Spheroid) (AID 1259360); conditions: Potency: SN12C spheroid viability; also: potency is read from the fitted curve at half-maximal effect
# Procedure, shortened: as §3
# [16] = Identifying Small Molecule Inhibitors of Pancreatic Cancer Stem Cells (A278, Adherent) (AID 1259361);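 also: viability read after 48 h compound exposure; nearly all actives have a fitted effect of over 35% in size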
# Procedure, shortened: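 Pre-formed 14-day tumor spheroids or adherent cells dosed and incubated 48 h, 37C, 5% CO2. Viability assessed by CellTiter-Glo.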
# [17] = Identifying Small Molecule Inhibitors of Pancreatic Cancer Stem Cells (Panc1, Adherent) (AID 1259362); conditions: Potency: viability; also: potency is read from the fitted curve at half-maximal effect
# Procedure, shortened: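 Luminescent ATP readout (CellTiter-Glo) quantifies surviving cells after a 48 h drug incubation. Normalization uses DMSO wells as no inhibition and media-only wells as full inhibition; bortezomib served as positive control.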
# [18] = qHTS Screen of the MIPE 4.0 Collection Against Ewings Sarcoma (TC32) (AID 1259256);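 also: 100% = DMSO-treated cells and 0% = medium-only wells without cells; nearly all actives have a fitted effect of over 45% in size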
# Procedure, shortened: as §2
Structure (SMILES),"parasite growth, % of DMSO control [1]","parasite growth remaining, % of DMSO control (lower = more inhibition) [2]","parasite growth, % of control (lower = inhibition) [3]","growth, % of control [4] [%]","cell viability, % of control (lower = more cytotoxic) [5]",viability (% of control) [6],Potency [7],Potency [8],Potency [9],Potency [10],Potency [11],"remaining proliferation (% of control), lower = more inhibition [12] [%]",Potency [13],Potency [14],Potency [15],IC50 (viability decrease) [16],Potency [17],Potency [18]
O=C(Nc1ncc(SCCN2CCCC2)s1)[C@]1(c2ccc(S(=O)(=O)C3CC3)cc2)C[C@@H]1C1CCCCC1,6.74%,7.78%,20.2%,10.1,116%,92.3%,inactive,inactive,13.2 µM (active),23.5 µM (active),13.2 µM (active),–,–,–,–,–,–,–
CC(=O)OCC(=O)[C@@]12OC(C)(C)O[C@H]1C[C@H]1[C@@H]3C[C@H](F)C4=CC(=O)C=C[C@]4(C)[C@@]3(F)[C@@H](O)C[C@@]12C,51.9%,82.3%,35.9%,61.2,76.3%,56.5%,inactive,inactive,inactive,inactive,inactive,–,–,–,–,–,–,–
N#CC(c1ccnc(NCCc2cccnc2)n1)c1nc2ccccc2s1 (configuration not stated),4.46%,18.6%,15.5%,7.28,9.41%,3.4%,inactive,inactive,23.5 µM (active),16.6 µM (active),14.8 µM (active),–,–,–,–,–,–,–
CN[C@@H]1CN(c2ccc3c(=O)c(C(=O)O)cn(-c4nccs4)c3n2)C[C@@H]1OC,9.37% [at 9.64 µM],7.58% [at 9.64 µM],8.12% [at 9.64 µM],–,7.46% [at 23.2 µM],3.44% [at 23.2 µM],inactive,inactive,1.29 µM (active),0.645 µM (active),0.323 µM (active),–,–,–,–,–,–,–
CN(C)CCN(C)C(=O)c1ccc(NC(=O)Nc2ccc(-c3nc(N4CCOCC4)c4ccn(CC(F)(F)F)c4n3)cc2)cc1,–,8.31%,20.5%,5.21,4.33%,3.29%,inactive,inactive,0.0187 µM (active),0.0743 µM (active),0.0209 µM (active),-1,0.418 µM (active),6.62 µM (active),0.264 µM (active),0.0418 µM (active),14.8 µM (active),–
NC(N)=Nc1nc(CSCCC(N)=NS(N)(=O)=O)cs1,74.6%,98.2%,84.9%,92.7,171%,50.4%,inactive,inactive,11.8 µM (active),18.7 µM (active),inactive,–,–,–,–,–,–,–
CC(C)CN(C[C@H](O)[C@H](Cc1ccccc1)NC(=O)O[C@H]1CCOC1)S(=O)(=O)c1ccc(N)cc1,6.57%,73.7%,56.3%,42.8,149%,97.6%,inactive,inactive,16.6 µM (active),18.7 µM (active),18.7 µM (active),–,–,–,–,–,–,–
O=C(O)C1=CC(O)C(O)[C@H](O)C1 (some centres not stated),–,55.1%,86.5%,51.8,146%,105%,inactive,inactive,inactive,inactive,inactive,–,–,–,–,–,–,inactive
